# Laboratory results published in PubChem BioAssay (Tox21).
# Where “and” joins values, the source holds several entries; their conditions need not be identical. Identical values can stand only once. Unmarked numbers belong to inactive results. Inconclusive results are not listed. Where a call stands in place of a potency, no number is given. Calls of active or inactive are those of the source. Unless noted, the call rests on the fitted dose curve.
# Assays:
# [1] = Nuclear factor erythroid 2-related factor 2/antioxidant responsive element (Nrf2/ARE) small molecule agonists: qHTS cell viability counter screen in human keratinocytes (AID 1919968; active means well fitted curve in the direction sought with a large enough effect in the repeat runs; an effect the other way counts as inactive or inconclusive; further: nearly all actives have a fitted effect of over 55% in size; further: potency means the concentration at half of the fitted maximal effect)
# Procedure, shortened: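 In human HaCaT keratinocytes stably expressing an ARE-driven luciferase, compound exposure lasted 23 h at 37 C under 5% CO2. Viable cells are quantified with a protease-based fluorogenic reagent (CellTiter-Fluor) read 1 h after addition.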
# [2] = Nuclear factor erythroid 2-related factor 2/antioxidant responsive element (Nrf2/ARE) small molecule agonists: luciferase reporter gene qHTS assay in human keratinocytes (AID 1919969); further: nearly all actives have a fitted effect of over 35% in size; further: potency means the concentration at half of the fitted maximal effect
# [3] = target: Gonadotropin-releasing hormone receptor (Homo sapiens) (UniProt P30968); experiment: Human gonadotropin-releasing hormone receptor (GnRHR) small molecule agonists, calcium flux assay in GnRHR-HEK293 cells (AID 1920063); further: nearly all actives have a fitted effect of over 35% in size
# Procedure, shortened: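 Intracellular calcium rise is the read-out: engineered human GnRHR HEK293 cells, dye-loaded, are exposed to DMSO-dissolved compounds and fluorescence at Ex/Em 480/540 is tracked for 3 min.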
# [4] = target: KiSS-1 receptor (Homo sapiens) (UniProt Q969F8); experiment: Human kisspeptin (KISS1R) small molecule agonists, calcium flux assay in KISS1R-HEK293 cells (AID 1920064; active means well fitted curve in the direction sought with a large enough effect in the repeat runs; an effect the other way counts as inactive or inconclusive)
# Procedure, shortened: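 Concentration-response testing used 15 concentrations in triplicate on human KISS1R-expressing HEK293 cells. Calcium-dependent fluorescence (Ex/Em 480/540) was followed kinetically for 3 min after compound transfer.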
# [5] = G protein-coupled receptor (GPCR) small molecule agonists, calcium flux assay: HEK293 wild type cell line counter screen (AID 1920065)
# Procedure, shortened: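 Fluorescence intensity signals activation. After overnight (18 h) culture and a 1 h calcium dye load at 37 C, compounds are added by pin tool and the plate read at 480/540 nm for 3 min in 1 s steps.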
# [6] = p53 small molecule agonists, cell-based qHTS assay with human liver microsomes (AID 1963577);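 further: p53 response element beta-lactamase reporter cells with liver microsomes plus NADPH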
# Procedure, shortened: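 HLM-supplemented p53RE-bla reporter assay: 16 h compound exposure at 37 C, microsomes and NADPH each 0.5 mg/mL final, read by fluorescence intensity.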
# [7] = p53 small molecule agonists, cell-based qHTS assay with rat liver microsomes (AID 1963578)
# Procedure, shortened: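 Quantitative HTS of the Tox21 10K library: p53RE-bla cells, rat liver microsomes plus NADPH at 0.5 mg/mL final each, 16 h at 37 C, beta-lactamase fluorescence detection.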
# [8] = p53 small molecule agonists, cell-based qHTS assay with human liver microsomes: qHTS cell viability counter screen (AID 1963579); further: nearly all actives have a fitted effect of over 45% in size
# Procedure, shortened: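 Viability of p53RE-bla cells is measured as CellTiter-Glo luminescence following a 16 h, 37 C incubation with compound, liver microsomes from human donors and NADPH.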
# [9] = p53 small molecule agonists, cell-based qHTS assay (AID 1963582; active means well fitted activation curve with a large enough effect in the signal ratio in the repeat runs, not every such curve was filed as active; the % refers to the signal ratio)
# Procedure, shortened: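 After plating, p53RE-bla cells sat 5 h in the incubator; compounds or DMSO vehicle were pinned in; a 16 h incubation at 37 C followed; FRET substrate was added and, 2 h later at RT, fluorescence was measured.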
# [10] = target: 5-hydroxytryptamine receptor 2A (Homo sapiens) (UniProt P28223); experiment: 5-hydroxytryptamine receptor 2A (HTR2A) small molecule antagonists, cell-based qHTS assay (AID 1963586); further: nearly all actives have a fitted effect of over 45% in size
# Procedure, shortened: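 CHO cells stably expressing human HTR2A were plated for 18 h at 37 C, then loaded with calcium dye for 1 h. Compounds were preincubated 5 min at room temperature before DOI (4 nM solution) was added. Kinetic fluorescence was read for 3 min.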
# [11] = target: Muscarinic acetylcholine receptor M1 (Homo sapiens) (UniProt P11229); experiment: Cholinergic receptor muscarinic 1 (CHRM1) small molecule antagonists, cell-based qHTS assay (AID 1963588); further: nearly all actives have a fitted effect of over 40% in size
# Procedure, shortened: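 Compounds were tested at 15 concentrations in three independent runs. Dye-loaded CHRM1-CHO cells were exposed 5 min at room temperature before stimulation by acetylcholine added at 50nM. Intracellular calcium was read kinetically on FDSS for 3 min.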
# [12] = target: Muscarinic acetylcholine receptor M1 (Homo sapiens) (UniProt P11229); experiment: Cholinergic receptor muscarinic 1 (CHRM1) small molecule agonists, cell-based qHTS assay (AID 1963589); further: nearly all actives have a fitted effect of over 35% in size
# Procedure, shortened: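 Fluorescent calcium dye reports M1 activation in stably transfected CHO cells. Compounds, 15 concentrations, added after 1 h dye loading at 37 C; kinetic reading at 1 sec intervals.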
# [13] = cAMP Responsive Elements (CRE) small molecule agonists, cell-based qHTS assay (AID 1963590)
# Procedure, shortened: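 Compound exposure lasted 3 h at 37 C/5% CO2 in CRE-bla HEK 293T cells grown in assay medium with 10% dialyzed FBS and 25 mM HEPES. Reporter signal came from LiveBLAzer B/G FRET substrate, 2 h, room temperature.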
# [14] = cAMP Responsive Elements (CRE) small molecule antagonists, cell-based qHTS assay (AID 1963591; active means well fitted inhibition curve with a large enough effect in the signal ratio in the repeat runs, not every such curve was filed as active; the % refers to the signal ratio)
# Procedure, shortened: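 Stimulation used NKH477 at a final 0.25 uM for 3 h in compound-treated CRE-bla HEK293T cells, seeded 18 h beforehand. Reporter activity was measured with LiveBLAzer B/G FRET substrate after 2 h at room temperature.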
# [15] = target: Beta-2 adrenergic receptor (Homo sapiens) (UniProt P07550); experiment: Adrenergic beta2 receptor (ADRB2) small molecule antagonists, cell-based qHTS assay (AID 1963592); further: series mostly up to about 92 µM; nearly all actives have a fitted effect of over 50% in size
# Procedure, shortened: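 Assay format: CHO-ADRB2 cells, 18-20hr seeding at 37C/5% CO2, then compound plus 1nM isoproterenol agonist mix for 0.5hr RT. Homogeneous time-resolved fluorescence cAMP detection after 1hr, expressed as 665/615 nm ratio.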
# [16] = target: Beta-2 adrenergic receptor (Homo sapiens) (UniProt P07550); experiment: Adrenergic beta2 receptor (ADRB2) small molecule agonists, cell-based qHTS assay (AID 1963593);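 further: CHO cells stably overexpressing human ADRB2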
# Procedure, shortened: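 CHO cells stably over-expressing ADRB2 were plated overnight at 37C, then dosed with compounds plus a stimulation mix containing 100uM IBMX and 25uM Ro-20-1724 for 0.5hr at room temperature. cAMP was measured by HTRF competition, 1hr.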
# [17] = target: D(2) dopamine receptor (Homo sapiens) (UniProt P14416); experiment: Dopamine D2 receptor (DRD2) small molecule agonists, cell-based qHTS assay (AID 1963594); further: nearly all actives have a fitted effect of over 35% in size
# Procedure, shortened: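 HEK293 cells stably expressing DRD2 were cultured 24 h at 37 C, then given Ro20-1724 (0.1 mM final) and compounds for 10 min at room temperature. NKH477 (200nM) was then added for 30 min. cAMP was read by HTRF.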
# [18] = target: D(2) dopamine receptor (Homo sapiens) (UniProt P14416); experiment: Dopamine D2 receptor (DRD2) small molecule antagonists, cell-based qHTS assay (AID 1963595; active means well fitted inhibition curve with a large enough effect in the signal ratio in the repeat runs, with a control signal flat; the % refers to the signal ratio)
# Procedure, shortened: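 Antagonism was scored as restored cAMP in HEK293-DRD2 cells. These cells were stimulated with 200 nM NKH477 and 12 nM quinpirole for 30 min at room temperature, in the presence of 0.1 mM Ro20-1724.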
# [19] = target: 5-hydroxytryptamine receptor 2A (Homo sapiens) (UniProt P28223); experiment: 5-hydroxytryptamine receptor 2A (HTR2A) small molecule agonists, cell-based qHTS assay (AID 1963587); further: nearly all actives have a fitted effect of over 30% in size
# Procedure, shortened: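 HTR2A-CHO cells, plated 18 h at 37 C/5% CO2, dye-loaded 1 h at 37 C; compounds in DMSO added by pin tool (agonist mode). Intracellular calcium flux read as kinetic fluorescence on FDSS over 2 min at 1 s intervals.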
# Beta-2 adrenergic receptor (Homo sapiens), sequence (P07550 whole entry, looked up): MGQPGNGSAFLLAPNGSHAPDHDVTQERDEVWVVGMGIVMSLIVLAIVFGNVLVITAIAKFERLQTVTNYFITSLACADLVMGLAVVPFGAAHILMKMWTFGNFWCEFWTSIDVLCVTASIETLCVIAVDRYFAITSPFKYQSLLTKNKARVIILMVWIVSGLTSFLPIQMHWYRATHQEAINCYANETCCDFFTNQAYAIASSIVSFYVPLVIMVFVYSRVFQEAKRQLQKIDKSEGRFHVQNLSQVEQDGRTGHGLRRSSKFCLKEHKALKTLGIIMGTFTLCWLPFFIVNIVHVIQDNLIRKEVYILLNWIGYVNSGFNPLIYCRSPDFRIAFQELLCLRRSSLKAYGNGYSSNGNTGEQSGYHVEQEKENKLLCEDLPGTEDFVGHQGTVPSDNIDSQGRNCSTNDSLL
# KiSS-1 receptor (Homo sapiens), sequence (Q969F8 whole entry, looked up): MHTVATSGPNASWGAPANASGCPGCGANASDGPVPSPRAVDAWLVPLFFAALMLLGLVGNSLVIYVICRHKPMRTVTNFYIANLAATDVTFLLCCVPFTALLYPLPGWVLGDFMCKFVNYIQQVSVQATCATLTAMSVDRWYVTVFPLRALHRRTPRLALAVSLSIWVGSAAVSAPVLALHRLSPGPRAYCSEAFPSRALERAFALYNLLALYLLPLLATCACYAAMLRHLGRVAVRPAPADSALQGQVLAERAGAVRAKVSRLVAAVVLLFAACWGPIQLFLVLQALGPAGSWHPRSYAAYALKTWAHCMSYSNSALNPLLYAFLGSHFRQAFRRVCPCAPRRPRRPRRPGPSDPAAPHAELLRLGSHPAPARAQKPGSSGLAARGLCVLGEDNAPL
# Muscarinic acetylcholine receptor M1 (Homo sapiens), sequence (P11229 whole entry, looked up): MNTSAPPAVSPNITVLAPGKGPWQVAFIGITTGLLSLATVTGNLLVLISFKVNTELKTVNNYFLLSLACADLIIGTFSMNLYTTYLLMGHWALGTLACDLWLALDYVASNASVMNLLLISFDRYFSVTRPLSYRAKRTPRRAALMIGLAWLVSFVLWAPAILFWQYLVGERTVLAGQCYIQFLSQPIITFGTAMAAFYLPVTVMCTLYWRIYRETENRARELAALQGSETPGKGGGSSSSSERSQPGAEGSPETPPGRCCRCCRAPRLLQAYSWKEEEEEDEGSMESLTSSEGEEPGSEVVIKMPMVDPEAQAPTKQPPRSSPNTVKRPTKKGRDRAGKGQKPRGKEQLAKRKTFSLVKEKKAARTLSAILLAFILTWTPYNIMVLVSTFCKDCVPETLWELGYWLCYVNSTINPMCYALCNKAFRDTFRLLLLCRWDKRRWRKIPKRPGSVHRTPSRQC
# D(2) dopamine receptor (Homo sapiens), sequence (P14416 whole entry, looked up): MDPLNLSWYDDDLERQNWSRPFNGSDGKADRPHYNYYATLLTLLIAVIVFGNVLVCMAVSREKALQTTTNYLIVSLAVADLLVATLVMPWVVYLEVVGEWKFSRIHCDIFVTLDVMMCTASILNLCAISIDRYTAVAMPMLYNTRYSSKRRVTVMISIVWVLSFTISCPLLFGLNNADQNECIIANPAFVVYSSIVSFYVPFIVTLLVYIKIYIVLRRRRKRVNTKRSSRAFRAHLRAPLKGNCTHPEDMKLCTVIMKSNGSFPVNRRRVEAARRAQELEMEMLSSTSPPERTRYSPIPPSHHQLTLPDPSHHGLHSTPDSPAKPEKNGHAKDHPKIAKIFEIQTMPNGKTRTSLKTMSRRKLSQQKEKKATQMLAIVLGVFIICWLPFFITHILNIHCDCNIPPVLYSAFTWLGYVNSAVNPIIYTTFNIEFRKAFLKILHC
# Gonadotropin-releasing hormone receptor (Homo sapiens), sequence (P30968 whole entry, looked up): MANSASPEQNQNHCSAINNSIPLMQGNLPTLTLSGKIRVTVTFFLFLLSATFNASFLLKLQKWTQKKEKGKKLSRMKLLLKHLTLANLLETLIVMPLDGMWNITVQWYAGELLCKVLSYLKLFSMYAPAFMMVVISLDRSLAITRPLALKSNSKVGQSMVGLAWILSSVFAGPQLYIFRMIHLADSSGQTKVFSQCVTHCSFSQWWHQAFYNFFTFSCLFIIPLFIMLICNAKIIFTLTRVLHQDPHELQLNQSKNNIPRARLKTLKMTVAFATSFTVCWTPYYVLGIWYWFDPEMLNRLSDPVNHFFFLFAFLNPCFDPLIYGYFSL
# 5-hydroxytryptamine receptor 2A (Homo sapiens), sequence (P28223 whole entry, looked up): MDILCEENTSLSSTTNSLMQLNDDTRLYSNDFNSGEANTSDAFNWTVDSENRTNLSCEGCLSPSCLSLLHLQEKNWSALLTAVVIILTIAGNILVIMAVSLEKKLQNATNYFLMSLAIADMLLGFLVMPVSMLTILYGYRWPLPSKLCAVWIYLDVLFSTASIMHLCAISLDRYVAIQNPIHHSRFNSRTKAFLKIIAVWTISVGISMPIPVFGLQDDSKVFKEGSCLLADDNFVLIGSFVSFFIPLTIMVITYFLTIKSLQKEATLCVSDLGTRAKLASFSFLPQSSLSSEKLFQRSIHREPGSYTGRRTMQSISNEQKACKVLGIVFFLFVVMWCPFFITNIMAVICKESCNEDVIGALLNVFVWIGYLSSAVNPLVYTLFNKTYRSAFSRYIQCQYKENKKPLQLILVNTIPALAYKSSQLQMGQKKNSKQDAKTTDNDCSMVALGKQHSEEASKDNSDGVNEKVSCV
SMILES,Potency [1],Potency [2],Potency [3],Potency [4],Potency [5],Potency [6],Potency [7],Potency [8],Potency [9],Potency [10],Potency [11],Potency [12],Potency [13],Potency [14],Potency [15],Potency [16],Potency [17],Potency [18],Potency [19]
CC(C)(C)NCCO,inactive,inactive,inactive,inactive,inactive,inactive,inactive,inactive,inactive,inactive,inactive,inactive,inactive,inactive,inactive,inactive,inactive,inactive,–
CC/C=C\CCOC(=O)CC,inactive,inactive,inactive,inactive,inactive,inactive,inactive,inactive,inactive,inactive,inactive,–,inactive,inactive,inactive,inactive,inactive,inactive,–
CC1CCCC(=O)C1=O (stereo not drawn),inactive,inactive,inactive,inactive,inactive,inactive,inactive,inactive,inactive,–,inactive,inactive,inactive,inactive,inactive,inactive,inactive,inactive,inactive
Nc1ccc([N+](=O)[O-])c(C(F)(F)F)c1,inactive,inactive,inactive,inactive,inactive,inactive,inactive,inactive,inactive,inactive,inactive,inactive,inactive,inactive,inactive,–,inactive,inactive,inactive
COc1nc(C)nc(NC(=O)NS(=O)(=O)c2ccccc2OCCCl)n1,inactive,inactive,inactive,inactive,inactive,inactive,inactive,inactive,inactive,inactive,inactive,inactive,–,inactive,inactive,–,inactive,inactive,inactive
CN(C)CCCNCCC#N,inactive,inactive,inactive,inactive,inactive,inactive,inactive,inactive,inactive,–,inactive,inactive,inactive,inactive,inactive,–,inactive,–,inactive
c1ccc(CNCc2ccccc2)cc1,inactive,inactive,inactive,inactive,inactive,inactive,inactive,inactive,inactive,–,inactive,–,inactive,inactive,inactive,inactive,inactive,inactive,inactive
BrC1CCC(Br)C(Br)CCC(Br)C(Br)CCC1Br (stereo not drawn),17.2 µM (active),9.65 µM (active) and 16.3 µM (active),inactive,inactive,inactive,inactive,inactive,inactive,–,inactive,inactive,inactive,inactive,inactive,inactive,–,inactive,inactive,inactive
